# According to the supplement of paper PMC10732440:
# ± gives the standard deviation of the averaged measurements.
# Test system: Caenorhabditis elegans N2 infected with Nematocida parisii ERTm1
# Assay: progeny production relative to DMSO uninfected control; higher = more progeny despite microsporidia infection (inhibition of infection with low host toxicity)
# Conditions: infection time 6 days; 40 µM
# Protocol: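 Bleach-synchronised C. elegans N2 L1 larvae (100 per well) were grown in 96-well plates in K-medium with 5x E. coli OP50 and 15,000 N. parisii spores/uL, plus Pandemic Response Box compound at 100 uM or 40 uM (1% DMSO), for 6 days at 21 C with shaking. Worms were stained with Rose Bengal, scanned on a flatbed scanner and counted with WorMachine. Progeny production is given as % of the DMSO uninfected control (triplicate wells), so higher values mean the compound restores progeny despite infection.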
row,Compound,progeny production
1,C[C@@]1(O)[C@H](O)[C@@H](CO)O[C@H]1n1ccc2c(N)ncnc21,7.31 ± 1.5%
2,COc1ccccc1CN[C@H]1C2CCN(CC2)[C@H]1C(c1ccccc1)c1ccccc1,8.71 ± 4.8%
3,NC1(C(=O)O)CCP(=O)(O)CC1 (centres undefined),2.95 ± 1.1%
4,C[N+]1(C)CCCC(OC(=O)C(O)(c2ccccc2)c2ccccc2)C1 (centres undefined),12.7 ± 11%
5,COc1cc(C(C)(C)CCCC(C)C)cc(OC)c1OC,5.3 ± 1.8%
6,O=C(NC12CC3CC(CC(C3)C1)C2)c1cc2ccccc2[nH]1,6.55 ± 3.2%
7,COC(=O)Nc1nc2ccccc2[nH]1,9.55 ± 1.4%
8,CCN1CCN(Cc2nc3ccc([N+](=O)[O-])cc3c(=O)n2-c2ccccc2F)CC1,6.53 ± 2.2%
9,CCCCc1ccc(C(=O)O)nc1,3.89 ± 0.63%
10,CC(C)Oc1cccc(NC(=O)c2ccccc2C(F)(F)F)c1,3.26 ± 1%
11,CN1C(=O)C(c2ccccc2)C(=O)N(c2ccccc2)c2cc(C(F)(F)F)ccc21 (centres undefined),3.86 ± 0.4%
12,Nc1c(C(=O)NCc2ccco2)c2nc3ccccc3nc2n1CCN1CCCCC1,6.14 ± 2.6%

# Same assay, conditions: infection time 6 days; 100 µM
row,Compound,progeny production
1,C[C@@]1(O)[C@H](O)[C@@H](CO)O[C@H]1n1ccc2c(N)ncnc21,15.4 ± 2%
2,COc1ccccc1CN[C@H]1C2CCN(CC2)[C@H]1C(c1ccccc1)c1ccccc1,16.1 ± 5.7%
3,NC1(C(=O)O)CCP(=O)(O)CC1 (centres undefined),16.6 ± 16%
4,C[N+]1(C)CCCC(OC(=O)C(O)(c2ccccc2)c2ccccc2)C1 (centres undefined),4.14 ± 1.8%
5,COc1cc(C(C)(C)CCCC(C)C)cc(OC)c1OC,12.1 ± 4.9%
6,O=C(NC12CC3CC(CC(C3)C1)C2)c1cc2ccccc2[nH]1,5.96 ± 4%
7,COC(=O)Nc1nc2ccccc2[nH]1,19.7 ± 17%
8,CCN1CCN(Cc2nc3ccc([N+](=O)[O-])cc3c(=O)n2-c2ccccc2F)CC1,16.4 ± 6.8%
9,CCCCc1ccc(C(=O)O)nc1,18.3 ± 10%
10,CC(C)Oc1cccc(NC(=O)c2ccccc2C(F)(F)F)c1,18.9 ± 12%
11,CN1C(=O)C(c2ccccc2)C(=O)N(c2ccccc2)c2cc(C(F)(F)F)ccc21 (centres undefined),8.44 ± 2%
12,Nc1c(C(=O)NCc2ccco2)c2nc3ccccc3nc2n1CCN1CCCCC1,8.06 ± 4%
